The panel holds about 79,000 compounds, 15% with a hit somewhere; the sample as a whole holds those more often. Cut-off read from the data, not from the text of the source: active = growth inhibition above about 70%; inactive = the rest.
Assays:
[1] = NCI Yeast Anticancer Drug Screen. Data for the rad50 strain (AID 155);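 note: 0% = growth of vehicle-only cultures of the same strain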; conditions: S. cerevisiae rad50 strain growth inhibition; at 50.0 µM; stronger effect = higher value
How it was run: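 Growth of the mutant yeast was measured after compound exposure and referenced to vehicle-treated cultures.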

[2] = NCI Yeast Anticancer Drug Screen. Data for the mec2-1 strain (AID 157); conditions: S. cerevisiae mec2-1 strain, at 50.0 µM, stronger effect = higher value
How it was run: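 Each compound was tested on mec2-1 yeast, a strain altered in DNA damage repair or cell cycle control. Growth inhibition is reported relative to vehicle.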

[3] = NCI Yeast Anticancer Drug Screen. Data for the sgs1 mgt1 strain (AID 161);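 note: 0% = growth of cultures given vehicle only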; conditions: S. cerevisiae sgs1 mgt1 strain, at 50.0 µM, stronger effect = higher value
How it was run: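 Read-out: growth inhibition vs vehicle controls. Cells: mutant yeast strain deficient in DNA damage repair.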

[4] = NCI Yeast Anticancer Drug Screen. Data for the cln2 rad14 strain (AID 165);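 note: 0% = growth equal to vehicle treated cultures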; conditions: S. cerevisiae cln2 rad14 strain, at 50.0 µM, stronger effect = higher value
How it was run: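 Test compounds were added to cln2 rad14 yeast cultures; inhibition of growth was then determined by comparison with vehicle treatment.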

[5] = NCI Yeast Anticancer Drug Screen. Data for the bub3 strain (AID 167); conditions: S. cerevisiae bub3 mutant strain, at 50.0 µM, stronger effect = higher value
How it was run: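 Whole-cell yeast assay. The mutant strain was incubated with compounds, and growth inhibition was determined by comparison with vehicle-treated cells.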

[6] = NCI Yeast Anticancer Drug Screen. Data for the mlh1 rad18 strain (AID 175); conditions: S. cerevisiae mlh1 rad18 strain growth inhibition; at 50.0 µM; stronger effect = higher value
How it was run: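 Inhibition values reflect reduced growth of mutant yeast versus vehicle-treated controls following compound exposure; the mutations affect DNA damage repair.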

Measured: growth inhibition

CCN(CC)/[N+]([O-])=N/OCC(C)O (stereo unspecified)
inactive: [1] 18.4% | [2] -3.45% | [3] -3.85% | [4] 8.35% | [5] 0.55% | [6] -12.5%

CC12CCC(/C(=C/N(O)/C=C3\C(=O)C4(C)CCC3C4(C)C)C1=O)C2(C)C
inactive: [1] -17.6% | [2] -11.8% | [3] -30.1% | [4] 1.85% | [5] 6.75% | [6] 0.8%

C=CCOC(=O)C1(O)c2ccccc2NC(=S)N1CC=C (stereo unspecified)
inactive: [1] 1.35% | [2] 7.4% | [3] 5.2% | [4] 6.9% | [5] 10.3% | [6] -0.8%

Cc1cc(NC(=O)NC(=O)c2ccccc2NC(=O)CN)ccc1Oc1ncc(Br)cn1
inactive: [1] 6% | [2] -13.8% | [3] 40.3% | [4] 11.4% | [5] 15.1% | [6] -43.5%

Cc1nc2cccc([N+](=O)[O-])c2c(O)[n+]1C
inactive: [1] -13.9% | [2] -10.8% | [3] -12.4% | [4] -17.6% | [5] -9.05% | [6] -17.9%

CC(=O)NC1C(OC(C)C(=O)NC(C)C(=O)NC(CCC(=O)NCCCCCNc2ccc([N+](=O)[O-])c3[nH]c4ccccc4c(=O)c23)C(N)=O)C(O)C(CO)OC1(C)OCc1ccccc1 (stereo unspecified)
inactive: [1] 13% | [2] 13.1% | [3] 27.2% | [4] 23.9% | [5] 19.9% | [6] 32.9%

O=C(Cc1nc2ccc([N+](=O)[O-])cc2[nH]c1=O)C(=O)Nc1ccccc1[N+](=O)[O-]
inactive: [1] 25.6% | [2] 8.8% | [3] 11.1% | [4] 12.2% | [5] 15.8% | [6] 6.05%

COC(C(O)C(O)C(O)C(O)CO)n1cnc2cncnc21 (stereo unspecified)
inactive: [1] 4.05% | [2] 5.45% | [3] 7.8% | [4] 2.9% | [5] -4.2% | [6] 2.45%

O=[N+]([O-])c1cccc(-c2cc3ccccn3c2)c1
inactive: [1] 28.9% | [2] 7% | [3] 13.8% | [4] 5.6% | [5] -1.95% | [6] 6.85%

CCOC(=O)c1c(O)csc1N
inactive: [1] 7.85% | [2] 5.45% | [3] 3.8% | [4] -16.9% | [5] -20.6% | [6] 10.7%

NC(CCCCC(N)C(=O)c1ccccc1)C(=O)c1ccccc1 (stereo unspecified)
inactive: [1] -11.9% | [2] -7.45% | [3] -4.85% | [4] -15.9% | [5] 1.55% | [6] 3.25%

Nc1cc2c(cc1Br)-c1c(C(=O)O)cccc1C2=O
inactive: [1] -20% | [2] 9.3% | [3] -2.4% | [4] 7.1% | [5] 11.2% | [6] -13.1%

CCOC(O)C(F)(F)F (stereo unspecified)
inactive: [1] 9.2% | [2] -0.7% | [3] 10.6% | [4] 15.8% | [5] 0.45% | [6] 13.2%

O=C(Oc1ccc(Cl)cc1)c1ccccc1
inactive: [1] 25.3% | [2] -2.1% | [3] -1.65% | [4] 2.25% | [5] -7.75% | [6] -25.6%

CC1=CC(=O)OC1=O
inactive: [1] 4.9% | [2] 15% | [3] 2.15% | [4] 8.9% | [5] 5.9% | [6] 22%

CC(=O)C(C)(C)O
inactive: [1] 45.4% | [2] -5.55% | [3] 48.8% | [4] -8.7% | [5] 14.2% | [6] 38.9%

COC(=O)CCSCCC(=O)OC
inactive: [1] 1.5% | [2] -0.15% | [3] -8.15% | [4] -8.2% | [5] 1.75% | [6] -1.95%

CCCCCOC(=S)S
inactive: [1] -2.6% | [2] 11.8% | [3] 32.7% | [4] -12.1% | [5] 13.4% | [6] 29.9%

Cc1ccc(N(C(=O)Nc2ccccc2)C2=NCC(C)S2)cc1C (stereo unspecified)
inactive: [1] -29.5% | [2] -17.9% | [3] -37.4% | [4] 2.5% | [5] 39.3% | [6] -39.6%

Nc1cccc2c(S(=O)(=O)O)cccc12
inactive: [1] -2.9% | [2] -3.15% | [3] -11.9% | [4] -66.7% | [5] 0.3% | [6] 0.75%

CCCCNC(=O)CSc1cc(Cl)c(Cl)cc1Cl
inactive: [1] 15.2% | [2] 9.1% | [3] 16.6% | [4] 19.1% | [5] 25.6% | [6] 13.2%

From PubChem BioAssay (NCI)
